Shown is part of a subset that was picked to be rich in hits.
FXIa inh mix = FXIa protease inhibitors in compound pools, primary screen, biochemical, 10-compound mixtures | Coagulation factor XI (Homo sapiens), P03951 | purified FXIa, fluorogenic substrate, pooled mixtures | inhibition, % at 5 µM | actives 0.19% (n = 62,000);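 note: each value is inhibition by a whole ten-compound pool holding the compound; 0% = enzyme with no mixture and 100% = wells lacking enzyme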
Target sequence (P03951 19-387 limits assumed): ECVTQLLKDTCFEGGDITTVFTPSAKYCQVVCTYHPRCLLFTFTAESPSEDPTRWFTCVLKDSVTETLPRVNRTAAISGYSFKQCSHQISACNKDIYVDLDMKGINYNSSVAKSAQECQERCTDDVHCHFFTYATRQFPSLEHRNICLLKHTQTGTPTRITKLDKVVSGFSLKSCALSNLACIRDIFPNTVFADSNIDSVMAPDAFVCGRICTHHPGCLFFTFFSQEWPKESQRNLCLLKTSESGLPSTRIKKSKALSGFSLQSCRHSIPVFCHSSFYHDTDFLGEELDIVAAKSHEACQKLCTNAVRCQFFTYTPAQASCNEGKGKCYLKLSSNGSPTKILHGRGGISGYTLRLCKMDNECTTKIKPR
Target sequence (P03951 388-625 limits assumed): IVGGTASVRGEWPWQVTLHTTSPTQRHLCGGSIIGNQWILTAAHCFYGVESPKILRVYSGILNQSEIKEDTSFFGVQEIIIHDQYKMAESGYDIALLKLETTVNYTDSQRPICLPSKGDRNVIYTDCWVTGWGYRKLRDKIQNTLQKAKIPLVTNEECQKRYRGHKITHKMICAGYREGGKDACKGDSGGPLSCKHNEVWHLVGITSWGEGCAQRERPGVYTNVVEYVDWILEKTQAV
TNAP act mid DEA = human TNAP enzyme activators, primary screen, biochemical, luminescent, intermediate phosphate acceptor level; activation factor at 20 µM; Alkaline phosphatase, tissue-nonspecific isozyme (Homo sapiens), P05186; 64,000 tested, under 10 active; purified TNAP, CDP-star luminescence, 100 mM DEA, 30 min; hits give high values; scale: 0 levamisole-inhibited, 1 vehicle-only enzyme;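 active = activation factor of at least 2 at 20 µM, relative to controls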
D1 allo mod = D1 CRE-luciferase signal change, two-sided – cell-based, HEK293 D1, dopamine EC30, D1 allosteric modulator project, primary screen. D(1A) dopamine receptor (Homo sapiens), P21728. dopamine EC30 potentiation; actives deviate in either direction. B-score at 10 µM. actives 5.9% (n = 58,000). AID 641, 2007;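 active = luminescence count or its row- and column-corrected plate score outside the 99.7% band of the plate's sample wells, on either side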
HePTP inhibitor = inhibitors of human HePTP phosphatase, primary screen, biochemical, absorbance, leukemia target | Tyrosine-protein phosphatase non-receptor type 7 (Homo sapiens), P35236 | recombinant HePTP phosphatase activity, OD absorbance | inhibition, % at 20 µM | actives 0.64% (n = 110,000); in the data active = inhibition above about 50%;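 note: plate controls were vehicle for no effect and reference inhibitor for full effect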
Calb biofilm kill = clotrimazole potentiators killing Candida biofilms, primary screen, with clotrimazole, Alamar Blue. C. albicans biofilm + clotrimazole. inhibition, % at 6 µM. actives 0.14% (n = 85,000);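 active = inhibition above 20%; inactive = inhibition below 20%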;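 note: preformed 24 hr biofilms exposed to compound for 48 hr; 0% = biofilm without compound and 100% = blank killed by clotrimazole plus chlorhexidine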
FXIIa mix inh = human factor XIIa inhibitors, primary screen, biochemical, pooled compound mixtures, fluorogenic substrate; purified FXIIa; actives 0.2% (n = 62,000); inhibition, % at 5 µM; AID 684, 2007;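 note: 0% = enzyme without compound and 100% = no enzyme blank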
D1 PAM confirm = D1 receptor positive allosteric modulators, retest, confirmation, cell-based, HEK293 D1, CRE-luciferase, duplicate; shares compounds with D1 allo mod; dopamine EC30 potentiation; hits give high values; luminescence at 10 µM; actives 88% (n = 2,200);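 active = luminescence in either of two replicates above the same-plate mean plus 3 SD of the low-dose dopamine control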
D1 no dopamine = D1 receptor agonism without dopamine, confirmation, mechanism study for D1 allosteric modulator project, cell-based, HEK293 D1, CRE-luciferase, secondary assay 1; actives 0.8% (n = 1,900); shares compounds with D1 allo mod; AID 646, 2007; luminescence at 10 µM; luminescence, no dopamine; hits give high values; in the data active = luminescence above about 3900
Isoprot counter = isoproterenol response counter-screen activity for D1 modulators; shares compounds with D1 allo mod; HEK293 D1 CRE-luciferase, isoproterenol EC30 counter-screen; hits give high values; luminescence at 10 µM; actives 63% (n = 2,200); AID 647;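 active = luminescence in either replicate above plate mean of wells with a partly effective reference agonist dose plus 3 SD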;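 note: isoproterenol raises cAMP through native beta-adrenoceptor Gs so signal bypasses D1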
Active calls of the source: *; · = no result given. Cut-off read from the data, not from the text of the source, unless noted: active = inhibition above about 20% (passing the limit was not always enough); inactive = the rest.

SMILES	FXIa inh mix	TNAP act mid DEA	D1 allo mod	HePTP inhibitor	Calb biofilm kill	FXIIa mix inh	D1 PAM confirm	D1 no dopamine	Isoprot counter
NC(=O)c1c(NC(=O)CSc2nnc(-c3ccco3)n2-c2ccccc2)sc2c1CCC2	2.4	1	4.75*	·	4.5	-17.9	10124*	1620	2920
COc1cccc(-n2c(SCC(=O)Nc3cc(C)on3)nc3c([nH]c4ccccc43)c2=O)c1	1.8	0.8	5.67*	10.2	7.4	-16.9	10104*	1812	4472*
CCOCC(=O)Nc1cc(C(=O)OC)ccc1C(=O)OC	-2.3	1	0.0651	3.2	5.0	13.4	·	·	·
COC(=O)c1cccc(S(=O)(=O)N2CCC(NC(=O)NC34CC5CC(CC(C5)C3)C4)CC2)c1	-1.7	0.9	4.64*	-1.6	·	-17.4	11624*	1536	2832
Clc1ccc(-n2nnnc2-c2ccccc2)cc1Cl	11.6	0.9	13.3*	5.0	2.1	2.9	19112*	1808	3948*
NC(=O)COc1c(-c2ccccc2)oc2ccccc2c1=O	-18.3	0.9	2.62*	2.5	6.6	-0.5	15448*	1588	3600*
COC(=O)Nc1sccc1C(=O)Nc1sccc1C(=O)OC	-18.9	0.8	·	-1.1	-0.5	-0.2	·	·	·
O=C(c1ccccc1F)N1CCN(Cc2ccc(F)cc2)CC1	·	·	·	8.2	·	·	·	·	·
CCc1ccc(C2C(C#N)=C(N)SC(N)=C2C#N)cc1	5.3	0.9	1.9	6.9	·	-16.9	·	·	·
CCN(CC)Cc1nc2c(c(=O)[nH]1)C1(CCCC1)Cc1ccccc1-2	·	·	·	·	6.8	·	·	·	·
CN1C(=O)/C(=C2\SC(=O)NC2=O)c2cc(Br)ccc21	·	·	·	5.6	·	·	·	·	·
CCOC(=O)C1=C(C)NC(SCC(N)=O)=C(C#N)C1c1cccs1 (stereo unspecified)	·	·	·	·	-0.4	·	·	·	·
COc1cccc(-n2c(SC)nnc2-c2cnccn2)c1	3.0	0.8	14.1*	-4.5	5.2	10.4	5740	1548	3048
CCSc1nc2ccccc2n1Cc1nc(N)nc(N(C)C)n1	13.1	0.9	5.18*	9.7	4.1	6.0	10584*	·	2828*
COc1cc(/C=C2\SC(=S)N(CC(=O)O)C2=O)ccc1OC(=O)C12CC3CC(CC(C3)C1)C2	·	·	·	-3.5	·	·	·	·	·
CCCN1Cc2cccc(C(=O)NCc3ccc4c(c3)OCO4)c2C1=O	5.6	1	11.5*	-3.3	·	5.9	15396*	1860	4224*
COc1cc2[nH]c(=S)n(C3CCCC3)c(=O)c2cc1OC	-2.3	0.8	2.86*	2.1	0.2	5.9	13356*	1768	2820
COc1ccc(C2/C(=C(/O)c3ccc(Cl)cc3)C(=O)C(=O)N2c2nccs2)cc1OC (stereo unspecified)	·	·	·	6.3	·	·	·	·	·
CC(C)CC1(C)NC(=O)NC1=O (stereo unspecified)	2.8	1	2.99*	4.9	0.7	2.8	6352	1712	2472
O=S(=O)(c1cccc(-c2nc3n(n2)Cc2ccccc2-3)c1)N1CCCC1	6.3	0.9	4.87*	3.8	8.1	8.1	7316*	1740	3824*
Cc1cc(C)nc(/N=C(\N)Nc2cc(Cl)cc(Cl)c2)n1	·	·	·	6.8	·	·	·	·	·
COc1cc2c(cc1OC)-c1cc(NC3CCCCCCC3)nc(=O)n1CC2	4.9	0.9	7.6*	0.3	-7.1	3.9	20716*	2740	17668*
COCC(=O)n1nc(NCc2ccc(OC)cc2)nc1NCc1ccc(OC)cc1	6.3	1	1.47	9.3	1.5	3.2	·	·	·
O=C(c1ccco1)N1CCN(c2nc(C3CC3)nc3sc4c(c23)CCCC4)CC1	3.5	0.9	6.88*	7.6	6.3	4.1	15256*	1564	3012
CC(C)(C)c1ccc(C(=O)NCCOCc2ccccc2)cc1	·	·	·	10.1	·	·	·	·	·
SMILES	FXIa inh mix	TNAP act mid DEA	D1 allo mod	HePTP inhibitor	Calb biofilm kill	FXIIa mix inh	D1 PAM confirm	D1 no dopamine	Isoprot counter
COc1cc(/C=C2/SC(=S)N(c3ccccc3)C2=O)cc(OC)c1O	·	·	·	-3.5	·	·	·	·	·
c1ccc(-c2csc3nnc(SCc4ccc5c(c4)OCO5)n23)cc1	3.8	0.9	6.78*	-1.9	·	9.2	16212*	2144	4660*
CCC(=O)N1CCc2cc(OC)c(OC)cc2C1COc1ccc(C(=O)OC)cc1 (stereo unspecified)	-26.0	0.9	15*	4.4	8.6	5.1	20996*	3492	9380*
Cc1cccc(OC(=O)c2cccc([N+](=O)[O-])c2)c1	·	·	·	7.9	·	·	·	·	·
CC1=CC(C)(C)N=C(NC#N)N1	5.2	0.9	3.76*	-3.2	-2.5	3.5	9044*	1768	2516
COc1ccc(OC)c(C2=NOC(C(=O)N3CCN(c4ccccc4)CC3)C2)c1 (stereo unspecified)	·	·	·	·	10.3	·	·	·	·
O=C(O)C1C(C(=O)NCCc2ccccc2)C2C=CC1C21CC1 (stereo unspecified)	·	·	·	2.8	·	·	·	·	·
Cn1c(N2CCCC2)nc2c1c(=O)n(Cc1cccc(F)c1)c(=O)n2C	6.3	0.9	4.48*	3.1	·	12.3	11200*	1392	3216*
CCCCOc1ccc(CC(=O)NO)cc1	14.9	0.8	33.4*	3.6	-4.5	11.5	18936*	·	3532*
COc1ccc(-c2noc(CSc3nnc(-c4ccccc4)n3C)n2)cc1	·	·	·	·	5.9	·	·	·	·
CCOc1cc(C2CC(=O)Nc3cc(C)c(C)cc32)ccc1O (stereo unspecified)	4.4	0.8	21.1*	-4.8	6.0	9.6	17484*	·	4260*
COc1ccc(/C=N\NC(=O)c2ccc(Br)cc2)cc1I	·	·	·	2.6	·	·	·	·	·
COc1cc2c(cc1OC)-c1cc(NC3CC3)nc(=O)n1CC2	0.7	0.9	5.67*	-1.4	4.2	-0.3	14400*	1568	11944*
COc1ccc(C(=O)CSc2cc(C)nc3nc(C)nn23)cc1OC	-24.5	1	5.13*	4.9	2.6	-1.1	9832*	·	3320*
Cc1cccc(N2C(=O)NC(=O)/C(=C/c3ccc(F)cc3)C2=O)c1	·	·	·	0.9	·	·	·	·	·
CCC1(CC)Cc2ccccc2-c2nc(CN3CCOCC3)[nH]c(=O)c21	8.0	1.1	18.3*	-5.0	3.2	4.8	22860*	1804	4796*
COc1ccc(-c2nc(C)ncc2-c2csc(C)n2)c(O)c1	·	·	·	·	4.2	·	·	·	·

Compound activity as filed in PubChem.
